In the supplement of paper PMC11732987, “Enantioselective OTUD7B fragment discovery through chemoproteomics screening and high-throughput optimisation” (Communications Chemistry, 2025):

Key:
Experiment in all cases: log2 ratio of Biotin-Ahx-Ub-VS probe labelling (fragment/DMSO); higher = less target engagement (more negative = stronger competition), active = hit call of the paper (q ≤ 0.05, log2 ratio ≤ -1)
Settings in all cases: compound concentration: 200 uM; treatment time: 3 h
USP34 = USP34 (UniProt Q70CQ2)
Procedure, shortened: (§1)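 Global-median-normalised Spectronaut label-free quantities were compared by unpaired t-test, and values are average log2 ratios of fragment over vehicle. Only proteins with ≥2 unique peptides were used. HEK293T lysate (495 µg per sample) was treated in triplicate with fragment at 200 µM or vehicle for 3 h and then with Biotin-Ahx-Ub-VS at 0.5 µM final for 1 h. Labelled DUBs were then NeutrAvidin-enriched, digested with LysC and trypsin, and run by diaPASEF LC-MS/MS.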

USP36 = target: T1, USP36 (UniProt Q9P275)
T1 sequence (whole entry): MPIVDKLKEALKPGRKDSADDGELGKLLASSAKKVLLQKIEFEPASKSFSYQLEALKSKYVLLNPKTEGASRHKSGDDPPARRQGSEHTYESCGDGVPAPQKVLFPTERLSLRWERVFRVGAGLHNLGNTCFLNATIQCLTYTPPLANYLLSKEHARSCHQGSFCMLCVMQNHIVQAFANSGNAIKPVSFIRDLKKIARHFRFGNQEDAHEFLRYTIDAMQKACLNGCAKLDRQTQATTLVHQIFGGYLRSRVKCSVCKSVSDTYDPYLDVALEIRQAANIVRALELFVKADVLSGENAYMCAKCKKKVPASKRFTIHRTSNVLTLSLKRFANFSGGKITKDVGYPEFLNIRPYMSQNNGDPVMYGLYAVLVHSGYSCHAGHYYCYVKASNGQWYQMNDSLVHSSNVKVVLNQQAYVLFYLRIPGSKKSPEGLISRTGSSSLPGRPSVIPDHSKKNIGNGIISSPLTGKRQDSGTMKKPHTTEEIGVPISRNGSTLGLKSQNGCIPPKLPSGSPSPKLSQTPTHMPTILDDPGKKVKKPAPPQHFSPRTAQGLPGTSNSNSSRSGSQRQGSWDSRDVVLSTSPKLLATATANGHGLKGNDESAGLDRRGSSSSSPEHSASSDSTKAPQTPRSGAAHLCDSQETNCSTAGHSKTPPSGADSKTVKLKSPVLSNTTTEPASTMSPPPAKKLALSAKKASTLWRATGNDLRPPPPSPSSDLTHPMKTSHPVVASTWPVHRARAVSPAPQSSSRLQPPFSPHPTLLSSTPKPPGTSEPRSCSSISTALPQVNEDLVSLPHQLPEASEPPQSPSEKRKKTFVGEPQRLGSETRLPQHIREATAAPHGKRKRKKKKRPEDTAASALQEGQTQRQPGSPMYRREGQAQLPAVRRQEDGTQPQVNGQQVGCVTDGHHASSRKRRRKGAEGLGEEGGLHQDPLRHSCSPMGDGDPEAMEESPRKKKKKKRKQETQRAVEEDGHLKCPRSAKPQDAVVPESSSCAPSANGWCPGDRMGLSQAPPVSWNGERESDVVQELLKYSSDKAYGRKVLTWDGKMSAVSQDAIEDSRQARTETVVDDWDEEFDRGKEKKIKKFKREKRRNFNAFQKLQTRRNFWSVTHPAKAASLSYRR
Procedure, shortened: as §1

USP38 = target: T2, USP38 (UniProt Q8NB14)
T2 sequence (whole entry): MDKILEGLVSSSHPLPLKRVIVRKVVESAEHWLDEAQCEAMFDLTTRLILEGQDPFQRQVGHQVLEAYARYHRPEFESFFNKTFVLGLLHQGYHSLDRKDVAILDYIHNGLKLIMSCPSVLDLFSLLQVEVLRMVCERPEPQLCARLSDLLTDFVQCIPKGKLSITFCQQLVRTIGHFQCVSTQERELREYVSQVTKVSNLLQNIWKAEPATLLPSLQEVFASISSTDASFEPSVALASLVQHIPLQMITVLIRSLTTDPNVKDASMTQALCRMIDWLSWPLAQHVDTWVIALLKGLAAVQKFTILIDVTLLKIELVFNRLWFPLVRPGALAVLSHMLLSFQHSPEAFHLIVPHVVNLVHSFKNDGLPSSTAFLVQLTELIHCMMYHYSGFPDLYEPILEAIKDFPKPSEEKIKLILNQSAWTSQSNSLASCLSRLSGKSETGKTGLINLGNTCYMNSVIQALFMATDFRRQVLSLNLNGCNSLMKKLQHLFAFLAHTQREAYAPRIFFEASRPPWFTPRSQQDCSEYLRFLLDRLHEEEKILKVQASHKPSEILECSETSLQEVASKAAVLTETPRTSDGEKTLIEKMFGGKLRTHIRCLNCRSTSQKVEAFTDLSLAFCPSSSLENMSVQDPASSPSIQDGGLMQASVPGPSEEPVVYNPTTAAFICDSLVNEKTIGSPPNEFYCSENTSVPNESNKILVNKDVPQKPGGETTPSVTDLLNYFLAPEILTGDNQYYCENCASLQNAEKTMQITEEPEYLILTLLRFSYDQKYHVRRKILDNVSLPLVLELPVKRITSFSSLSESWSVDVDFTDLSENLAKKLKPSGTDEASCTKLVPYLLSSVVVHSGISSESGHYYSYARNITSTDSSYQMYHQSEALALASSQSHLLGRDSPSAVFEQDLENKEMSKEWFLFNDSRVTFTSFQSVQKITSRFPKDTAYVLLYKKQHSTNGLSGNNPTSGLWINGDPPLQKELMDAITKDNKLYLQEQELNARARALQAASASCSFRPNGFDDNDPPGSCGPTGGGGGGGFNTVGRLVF
Procedure, shortened: as §1

USP39 = target: T3, USP39 (UniProt Q53GS9)
T3 sequence (whole entry): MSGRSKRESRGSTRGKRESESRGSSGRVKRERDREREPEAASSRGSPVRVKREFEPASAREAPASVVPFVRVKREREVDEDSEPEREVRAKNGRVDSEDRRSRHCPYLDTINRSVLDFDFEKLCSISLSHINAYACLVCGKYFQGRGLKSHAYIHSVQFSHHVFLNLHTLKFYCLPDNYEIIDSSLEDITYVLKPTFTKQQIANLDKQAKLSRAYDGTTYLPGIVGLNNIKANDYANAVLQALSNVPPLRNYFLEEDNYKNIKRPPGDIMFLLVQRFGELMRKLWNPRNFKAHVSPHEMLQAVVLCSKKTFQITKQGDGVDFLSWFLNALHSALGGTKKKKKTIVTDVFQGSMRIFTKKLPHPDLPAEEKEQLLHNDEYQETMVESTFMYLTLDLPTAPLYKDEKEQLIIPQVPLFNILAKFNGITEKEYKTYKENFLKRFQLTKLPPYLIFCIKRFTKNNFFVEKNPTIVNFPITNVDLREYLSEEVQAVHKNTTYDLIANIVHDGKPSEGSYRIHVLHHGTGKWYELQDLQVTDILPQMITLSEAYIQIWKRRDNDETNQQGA
Procedure, shortened: as §1

USP4 = target: T4, USP4 (UniProt Q13107)
T4 sequence (whole entry): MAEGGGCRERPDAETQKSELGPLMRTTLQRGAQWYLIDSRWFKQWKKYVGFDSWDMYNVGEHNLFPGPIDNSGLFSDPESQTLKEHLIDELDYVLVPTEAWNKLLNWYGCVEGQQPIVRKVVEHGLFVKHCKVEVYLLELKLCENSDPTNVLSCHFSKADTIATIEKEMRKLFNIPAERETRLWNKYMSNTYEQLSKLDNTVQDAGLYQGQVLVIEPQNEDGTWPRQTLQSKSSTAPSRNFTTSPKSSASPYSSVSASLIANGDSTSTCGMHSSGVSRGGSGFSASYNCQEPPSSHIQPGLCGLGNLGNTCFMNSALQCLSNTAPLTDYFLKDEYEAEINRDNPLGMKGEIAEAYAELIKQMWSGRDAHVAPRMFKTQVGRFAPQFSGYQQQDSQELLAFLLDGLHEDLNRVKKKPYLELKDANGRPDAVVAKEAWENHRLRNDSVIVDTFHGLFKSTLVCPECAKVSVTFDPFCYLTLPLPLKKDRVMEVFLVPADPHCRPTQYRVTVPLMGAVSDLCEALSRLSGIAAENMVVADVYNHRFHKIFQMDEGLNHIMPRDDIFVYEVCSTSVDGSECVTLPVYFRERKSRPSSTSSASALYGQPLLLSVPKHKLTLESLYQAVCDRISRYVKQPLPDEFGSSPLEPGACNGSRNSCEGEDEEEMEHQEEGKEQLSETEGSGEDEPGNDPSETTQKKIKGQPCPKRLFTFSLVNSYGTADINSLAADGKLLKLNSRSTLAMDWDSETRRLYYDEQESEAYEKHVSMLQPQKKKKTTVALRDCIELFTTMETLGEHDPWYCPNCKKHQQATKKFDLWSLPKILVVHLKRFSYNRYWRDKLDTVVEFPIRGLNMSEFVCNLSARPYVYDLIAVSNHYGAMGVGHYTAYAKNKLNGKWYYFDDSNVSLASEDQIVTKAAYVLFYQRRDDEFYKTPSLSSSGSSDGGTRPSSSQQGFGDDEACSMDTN
Procedure, shortened: as §1

Measured: log2 ratio of Biotin-Ahx-Ub-VS probe labelling

USP34, sequence (Q70CQ2 whole entry, the tested form may be a part): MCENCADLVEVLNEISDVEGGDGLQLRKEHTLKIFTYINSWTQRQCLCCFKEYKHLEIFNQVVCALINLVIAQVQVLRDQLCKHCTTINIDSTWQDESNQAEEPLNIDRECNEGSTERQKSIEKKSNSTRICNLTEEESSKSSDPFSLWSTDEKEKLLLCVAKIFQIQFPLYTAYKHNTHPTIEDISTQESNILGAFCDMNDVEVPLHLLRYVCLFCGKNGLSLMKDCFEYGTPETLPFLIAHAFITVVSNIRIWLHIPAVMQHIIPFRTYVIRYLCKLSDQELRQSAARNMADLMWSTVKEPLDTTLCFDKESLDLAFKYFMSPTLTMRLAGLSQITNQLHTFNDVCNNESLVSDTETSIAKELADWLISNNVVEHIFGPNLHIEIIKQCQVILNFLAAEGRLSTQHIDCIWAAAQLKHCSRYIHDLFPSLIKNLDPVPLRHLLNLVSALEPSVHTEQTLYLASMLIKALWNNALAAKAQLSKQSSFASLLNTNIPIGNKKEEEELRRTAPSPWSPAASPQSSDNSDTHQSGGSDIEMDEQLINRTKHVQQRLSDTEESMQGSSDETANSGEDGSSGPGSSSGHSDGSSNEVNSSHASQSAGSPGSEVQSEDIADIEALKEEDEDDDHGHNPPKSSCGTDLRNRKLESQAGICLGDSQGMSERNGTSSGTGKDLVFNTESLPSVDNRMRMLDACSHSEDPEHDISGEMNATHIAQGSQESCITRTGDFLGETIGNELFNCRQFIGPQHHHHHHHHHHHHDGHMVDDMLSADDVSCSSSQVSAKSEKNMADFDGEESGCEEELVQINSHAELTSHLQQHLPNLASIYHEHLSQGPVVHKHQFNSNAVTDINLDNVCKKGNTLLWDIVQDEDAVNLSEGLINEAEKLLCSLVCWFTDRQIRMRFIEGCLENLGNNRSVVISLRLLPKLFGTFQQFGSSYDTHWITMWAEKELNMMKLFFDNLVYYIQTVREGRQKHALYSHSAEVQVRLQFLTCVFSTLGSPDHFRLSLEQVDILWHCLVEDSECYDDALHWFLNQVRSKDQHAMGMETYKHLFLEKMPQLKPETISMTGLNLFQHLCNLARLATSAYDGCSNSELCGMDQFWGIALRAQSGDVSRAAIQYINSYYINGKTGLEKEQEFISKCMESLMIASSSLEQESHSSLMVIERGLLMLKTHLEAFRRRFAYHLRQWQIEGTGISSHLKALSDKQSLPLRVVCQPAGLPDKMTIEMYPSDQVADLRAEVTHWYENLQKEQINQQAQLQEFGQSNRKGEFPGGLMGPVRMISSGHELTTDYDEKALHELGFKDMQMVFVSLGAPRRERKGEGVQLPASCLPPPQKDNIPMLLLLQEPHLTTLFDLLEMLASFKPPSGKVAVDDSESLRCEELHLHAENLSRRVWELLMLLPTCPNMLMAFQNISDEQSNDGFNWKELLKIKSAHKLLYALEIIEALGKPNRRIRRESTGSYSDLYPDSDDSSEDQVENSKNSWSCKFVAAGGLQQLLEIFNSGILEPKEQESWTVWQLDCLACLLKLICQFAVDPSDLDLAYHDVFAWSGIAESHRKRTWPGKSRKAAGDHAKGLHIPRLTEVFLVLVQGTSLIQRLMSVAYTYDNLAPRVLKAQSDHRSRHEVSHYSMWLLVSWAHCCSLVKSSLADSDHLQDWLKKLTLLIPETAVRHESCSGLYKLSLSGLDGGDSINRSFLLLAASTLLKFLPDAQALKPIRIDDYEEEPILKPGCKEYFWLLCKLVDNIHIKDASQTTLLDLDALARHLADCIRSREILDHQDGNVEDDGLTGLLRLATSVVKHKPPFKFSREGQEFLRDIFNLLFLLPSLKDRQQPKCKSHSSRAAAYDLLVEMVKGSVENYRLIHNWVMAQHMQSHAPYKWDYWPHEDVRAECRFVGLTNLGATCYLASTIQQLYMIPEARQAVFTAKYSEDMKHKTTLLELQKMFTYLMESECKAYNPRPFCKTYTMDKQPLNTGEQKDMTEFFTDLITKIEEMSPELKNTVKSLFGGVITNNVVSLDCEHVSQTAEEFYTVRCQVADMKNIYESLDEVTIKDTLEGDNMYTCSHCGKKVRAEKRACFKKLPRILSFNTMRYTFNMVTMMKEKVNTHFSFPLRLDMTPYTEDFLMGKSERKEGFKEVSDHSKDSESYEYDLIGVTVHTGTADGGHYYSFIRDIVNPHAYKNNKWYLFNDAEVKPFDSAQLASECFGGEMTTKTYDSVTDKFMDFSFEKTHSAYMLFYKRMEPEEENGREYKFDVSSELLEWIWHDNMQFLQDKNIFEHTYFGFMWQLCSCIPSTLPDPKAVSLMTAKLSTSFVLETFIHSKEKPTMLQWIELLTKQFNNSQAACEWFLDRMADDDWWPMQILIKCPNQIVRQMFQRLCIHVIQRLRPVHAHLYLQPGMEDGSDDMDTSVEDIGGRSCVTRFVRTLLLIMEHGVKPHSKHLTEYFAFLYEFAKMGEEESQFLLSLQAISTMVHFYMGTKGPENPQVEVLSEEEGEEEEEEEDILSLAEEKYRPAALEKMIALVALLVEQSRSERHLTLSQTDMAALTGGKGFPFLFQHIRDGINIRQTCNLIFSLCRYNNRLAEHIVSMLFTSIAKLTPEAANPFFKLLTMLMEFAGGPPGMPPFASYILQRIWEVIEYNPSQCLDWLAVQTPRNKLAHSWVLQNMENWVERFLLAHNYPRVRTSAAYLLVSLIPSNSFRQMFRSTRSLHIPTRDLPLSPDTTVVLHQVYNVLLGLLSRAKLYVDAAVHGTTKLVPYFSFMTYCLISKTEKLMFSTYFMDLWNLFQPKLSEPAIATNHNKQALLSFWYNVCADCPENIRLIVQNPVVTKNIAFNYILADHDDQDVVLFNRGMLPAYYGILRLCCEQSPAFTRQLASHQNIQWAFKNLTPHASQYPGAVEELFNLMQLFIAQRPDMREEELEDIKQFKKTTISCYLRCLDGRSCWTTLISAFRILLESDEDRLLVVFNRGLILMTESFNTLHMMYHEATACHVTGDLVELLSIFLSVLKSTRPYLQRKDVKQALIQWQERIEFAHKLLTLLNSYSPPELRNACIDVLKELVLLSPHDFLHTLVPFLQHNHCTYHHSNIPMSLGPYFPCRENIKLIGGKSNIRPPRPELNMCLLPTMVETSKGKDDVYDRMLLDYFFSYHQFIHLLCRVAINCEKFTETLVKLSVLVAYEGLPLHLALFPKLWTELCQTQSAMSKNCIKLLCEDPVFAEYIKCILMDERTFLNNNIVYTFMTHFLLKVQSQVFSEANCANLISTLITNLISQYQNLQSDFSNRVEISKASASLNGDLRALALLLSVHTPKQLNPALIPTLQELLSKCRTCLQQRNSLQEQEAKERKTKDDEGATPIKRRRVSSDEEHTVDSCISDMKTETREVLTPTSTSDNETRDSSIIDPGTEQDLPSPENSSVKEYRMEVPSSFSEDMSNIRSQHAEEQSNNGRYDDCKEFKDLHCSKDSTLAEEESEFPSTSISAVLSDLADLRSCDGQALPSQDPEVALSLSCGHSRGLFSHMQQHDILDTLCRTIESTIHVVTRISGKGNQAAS

COCC1C=CCCN1C(=O)CCl (stereo not given)
inactive: USP34 -0.0902 | USP36 -0.00282 | USP38 -0.157 | USP39 -0.196 | USP4 -0.211
